Laboratory results from PubChem BioAssay.
Where “and” joins values, the source holds several entries; their conditions need not be identical. Identical values can stand only once. For part of these data: Potency and affinity values are given separately. Calls of active or inactive are those of the source.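 Rule for the calls, unless noted: active = normalized viability below 100% at a tested concentration; inactive = the rest.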

Experiments:
[1] = compounds altering viability of human ES cells (AID 493140; call rule not given here;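 note: cells exposed to compounds for four days before counting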); settings: human embryonic stem cell survival screen; stronger effect = higher value
[2] = P. berghei load reduction in hepatocytes – cell-based, HepG2, luciferase luminescence, HepG2 viability, primary screen (AID 624349; in the data active = parasite load remaining mostly below about 12%, no sharp cut-off; inactive = mostly above about 10%;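 note: 100% = mean of DMSO negative control wells on the same plate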); settings: P. berghei liver stage in HepG2, luciferase luminescence, concentration not given here; parasite load remaining: stronger effect = lower value; viability: measured here: HepG2 viability without parasites
[3] = signal quenchers or enhancers, Cy5 substrate/SSB – biochemical, NIH Clinical Collection, E. coli SSB, artefact control for HCV NS3 helicase inhibitor project (AID 743268; call rule not given here); settings: Cy5-oligo bound E. coli SSB, fluorescence interference
[4] = modulation of C. elegans fzo-1 (AID 1259413; call rule not given here;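 note: fzo-1 mutant C. elegans worms in liquid wells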); settings: C. elegans fzo-1 modulator screen, mean read-out; stronger effect = higher value
[5] = galactose survival enhancers in mitochondrial complex I cybrids – cell-based, galactose medium, ATP luminescence, primary screen (AID 1645843;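 active = z-score of at least 1.8 in each of two replicates, scored against plate mean and spread of sample wells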;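 note: positive z means more ATP and so rescue of galactose-driven cybrid death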); settings: complex I mutant cybrid cells, 72 h, stronger effect = higher value
R275C = experiment: BK channel mutant inhibitors and activators – cell-based, U2OS BacMam, thallium flux, beta subunits, selectivity assay, profiling panel (AID 1259406;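 active = thallium flux through the channel raised or lowered by more than 3 SD from vehicle-only wells, actives on both sides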;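 note: initial slope of Thallos dye fluorescence rise after thallium is added; log ratio against the mean of 0.3% DMSO vehicle wells on the same plate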); settings: U2OS BacMam BK variants, at 30 µM
R275C/beta1 = experiment: as above; settings: U2OS BacMam BK variants, at 30 µM
R275C/beta2Delta = experiment: as above; settings: U2OS BacMam BK variants, at 30 µM
[6] = blockers of polyQ-driven CASP3 activation – cell-based (AID 1583); settings: polyglutamine-induced caspase-3 activation, cell assay; stronger effect = higher value;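 tested at 10 µM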
[7] = yeast 75Q aggregation reduction – 75Q-TubU reporter (AID 1593); settings: Yeast 75Q polyglutamine aggregation reporter
[8] = restoration of touch response, mutant HTT neurons – whole organism, C. elegans mechanosensory neurons, N-terminal huntingtin (AID 1599); settings: C. elegans polyQ-huntingtin mechanosensory neurons, stronger effect = higher value
[9] = blockers of cytochrome c efflux from mitochondria – biochemical, purified mitochondria (AID 1603); settings: stronger effect = lower value;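 note: mouse liver mitochondria challenged with calcium chloride; signal normalized to the plate average as 100%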
[10] = polyglutamine aggregate formation blockers (AID 1604); settings: polyglutamine-induced protein aggregation inhibition assay; stronger effect = higher value; tested at 2.5 µM
[11] = glutamate transport activators, MN-1 cells, MN-1 cell line (AID 1612); settings: MN-1 motor neuron cells, stronger effect = higher value;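 note: tested at 1 µM final; 0% = mean of DMSO vehicle wells on each plate; positive means more glutamate uptake than control and negative means less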
[12] = 75Q-TubH aggregate inhibition, S. cerevisiae, yeast (AID 1616); settings: S. cerevisiae 75Q-TubH polyglutamine aggregation suppression; stronger effect = higher value
[13] = drug combination growth inhibition, ovarian cancer – cell-based, oncology-focused library, rucaparib conditional, profiling panel (AID 1508598); settings: patient-derived ovarian cancer cells, CellTiter-Glo viability, 144 h, stronger effect = lower value

For COc1ccccc1N1CCN(CCCNc2cc(=O)n(C)c(=O)n2C)CC1, the survival [1] was 5.83 (inactive), the parasite load remaining [2] was 53.4% (inactive) and 119% (inactive) and 80.7% (inactive) and the viability [2] was 95.1% and 83.4% and 78.9%. For the same compound, the fluorescence ratio [3] was 0.99 (inactive), the mean signal [4] was 262 (inactive) and the z-score [5] was 0.56 (inactive) and 1 (inactive) and -0.025 (inactive). The log fold change Tl+ flux (R275C) was -0.0421 (inactive), the log fold change Tl+ flux (R275C/beta1) was 0.0413 (inactive) and the log fold change Tl+ flux (R275C/beta2Delta) was 0.0288 (inactive).

For CN(C)CCOC(c1ccccc1)c1ccccc1, the inhibition [6] was 15.6%, the score [7] was 1.18 and the rescue above control [8] was -3.14. It also gave a cytochrome c release ratio [9] of 1.11, an inhibition of aggregation [10] of 85.2% and a glutamate uptake change [11] of 8.03%. The aggregation suppression score [12] was 1.07, the survival [1] was 14 (inactive) and the fluorescence ratio [3] was 1.02 (inactive). For the same compound, the mean signal [4] was 216 (inactive), the z-score [5] was -0.255 (inactive) and 0.81 (inactive) and 0.09 (inactive) and the log fold change Tl+ flux (R275C) was 0.00435 (inactive). The log fold change Tl+ flux (R275C/beta1) was 0.00179 (inactive) and the log fold change Tl+ flux (R275C/beta2Delta) was 0.0139 (inactive).

With Nc1c2c(nc3ccccc13)CCCC2 the inhibition [6] was -14.1%, the score [7] was 1.21 and the rescue above control [8] was -13.1. The cytochrome c release ratio [9] was 0.63, the inhibition of aggregation [10] was 38.8% and the glutamate uptake change [11] was 4.59%. For the same compound, the aggregation suppression score [12] was 1.23, the survival [1] was 6.42 (inactive) and the fluorescence ratio [3] was 0.95 (inactive). For the same compound, the mean signal [4] was 215 (inactive), the log fold change Tl+ flux (R275C) was 0.0238 (inactive) and the log fold change Tl+ flux (R275C/beta1) was -0.0128 (inactive). For the same compound, the log fold change Tl+ flux (R275C/beta2Delta) was -0.0194 (inactive).

With CCN(CC)C(=S)SSC(=S)N(CC)CC the survival [1] was 16.9 (inactive), the fluorescence ratio [3] was 0.98 (inactive) and the mean signal [4] was 249 (inactive). The viability ([13]; at 0.000305 µM, OCI-C5x cells, with rucaparib 10 µM, 100% = cells with rucaparib alone) was 117% (inactive), the viability ([13]; at 0.000305 µM, OCI-C5x cells, without rucaparib) was 126% (inactive) and the viability ([13]; at 0.000305 µM, OCI-P5x cells, with rucaparib 20 µM, 100% = cells with rucaparib alone) was 78.8% (active). The viability ([13]; at 0.000305 µM, OCI-P5x cells, without rucaparib) was 89.7% (active), the viability ([13]; at 0.00122 µM, OCI-C5x cells, with rucaparib 10 µM, 100% = cells with rucaparib alone) was 122% (inactive) and the viability ([13]; at 0.00122 µM, OCI-C5x cells, without rucaparib) was 146% (inactive). For the same compound, the viability ([13]; at 0.00122 µM, OCI-P5x cells, with rucaparib 20 µM, 100% = cells with rucaparib alone) was 76.6% (active), the viability ([13]; at 0.00122 µM, OCI-P5x cells, without rucaparib) was 90.8% (active) and the viability ([13]; at 0.00488 µM, OCI-C5x cells, with rucaparib 10 µM, 100% = cells with rucaparib alone) was 117% (inactive). The viability ([13]; at 0.00488 µM, OCI-C5x cells, without rucaparib) was 130% (inactive), the viability ([13]; at 0.00488 µM, OCI-P5x cells, with rucaparib 20 µM, 100% = cells with rucaparib alone) was 75.9% (active) and the viability ([13]; at 0.00488 µM, OCI-P5x cells, without rucaparib) was 86.5% (active). For the same compound, the viability ([13]; at 0.0195 µM, OCI-C5x cells, with rucaparib 10 µM, 100% = cells with rucaparib alone) was 128% (inactive), the viability ([13]; at 0.0195 µM, OCI-C5x cells, without rucaparib) was 126% (inactive) and the viability ([13]; at 0.0195 µM, OCI-P5x cells, with rucaparib 20 µM, 100% = cells with rucaparib alone) was 74.6% (active). The viability ([13]; at 0.0195 µM, OCI-P5x cells, without rucaparib) was 78.5% (active), the viability ([13]; at 0.0781 µM, OCI-C5x cells, with rucaparib 10 µM, 100% = cells with rucaparib alone) was 120% (inactive) and the viability ([13]; at 0.0781 µM, OCI-C5x cells, without rucaparib) was 120% (inactive). The viability ([13]; at 0.0781 µM, OCI-P5x cells, with rucaparib 20 µM, 100% = cells with rucaparib alone) was 104% (inactive), the viability ([13]; at 0.0781 µM, OCI-P5x cells, without rucaparib) was 131% (inactive) and the viability ([13]; at 0.313 µM, OCI-C5x cells, with rucaparib 10 µM, 100% = cells with rucaparib alone) was 135% (inactive). The viability ([13]; at 0.313 µM, OCI-C5x cells, without rucaparib) was 136% (inactive), the viability ([13]; at 0.313 µM, OCI-P5x cells, with rucaparib 20 µM, 100% = cells with rucaparib alone) was 102% (inactive) and the viability ([13]; at 0.313 µM, OCI-P5x cells, without rucaparib) was 129% (inactive). For the same compound, the viability ([13]; at 1.25 µM, OCI-C5x cells, with rucaparib 10 µM, 100% = cells with rucaparib alone) was 121% (inactive), the viability ([13]; at 1.25 µM, OCI-C5x cells, without rucaparib) was 135% (inactive) and the viability ([13]; at 1.25 µM, OCI-P5x cells, with rucaparib 20 µM, 100% = cells with rucaparib alone) was 103% (inactive). For the same compound, the viability ([13]; at 1.25 µM, OCI-P5x cells, without rucaparib) was 116% (inactive), the viability ([13]; at 5 µM, OCI-C5x cells, with rucaparib 10 µM, 100% = cells with rucaparib alone) was 113% (inactive) and the viability ([13]; at 5 µM, OCI-C5x cells, without rucaparib) was 129% (inactive). The viability ([13]; at 5 µM, OCI-P5x cells, with rucaparib 20 µM, 100% = cells with rucaparib alone) was 110% (inactive), the viability ([13]; at 5 µM, OCI-P5x cells, without rucaparib) was 120% (inactive) and the z-score [5] was -1.35 (inactive) and -1.44 (inactive) and -2.44 (inactive). For the same compound, the log fold change Tl+ flux (R275C) was 0.00507 (inactive), the log fold change Tl+ flux (R275C/beta1) was 0.145 (active) and the log fold change Tl+ flux (R275C/beta2Delta) was 0.0247 (inactive).
